The values below come from PubChem BioAssay (NCATS).

“And” between values parts separate entries of the source, which are not always exact repeats. Equal values may be shown once. Records with an inconclusive call do not appear. Values without a mark were called inactive. The source made the active and inactive calls. Calls come from the whole dose curve; as a rule, active = well fitted activation curve with a large enough effect; inconclusive = small, poorly fitted or top-dose-only effect; inactive = no such curve, though single readings can be large or run the other way.
Potency is the fitted concentration of half-maximal effect.

Sequence of Cellular tumor antigen p53 (Homo sapiens) (P04637 whole entry, looked up): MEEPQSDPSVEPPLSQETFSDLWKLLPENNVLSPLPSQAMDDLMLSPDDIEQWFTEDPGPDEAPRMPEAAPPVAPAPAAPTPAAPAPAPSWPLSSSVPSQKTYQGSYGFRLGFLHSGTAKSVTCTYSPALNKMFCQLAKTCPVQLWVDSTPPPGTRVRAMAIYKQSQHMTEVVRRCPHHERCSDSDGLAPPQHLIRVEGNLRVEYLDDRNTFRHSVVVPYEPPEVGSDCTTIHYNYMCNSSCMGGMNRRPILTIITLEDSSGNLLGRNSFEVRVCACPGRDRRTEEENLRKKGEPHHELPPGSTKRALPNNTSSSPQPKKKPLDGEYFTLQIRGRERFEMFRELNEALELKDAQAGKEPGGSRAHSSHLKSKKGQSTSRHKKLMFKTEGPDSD

The target of this assay is Cellular tumor antigen p53 (Homo sapiens) (UniProt P04637). Kind of assay: Primary qHTS for small molecule compounds that upregulate eGFP-tagged delta133p53alpha (in N-terminal) cells. (AID 2060322).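 For activation: cells pre-induced with doxycycline then dosed without doxycycline; series mostly up to about 56 µM; 0% = DMSO vehicle and 100% = reference activator.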 Note: nearly all actives have a fitted effect of over 75% in size. The following applies: NCI-H358 eGFP-delta133p53alpha fluorescence, 24 h; activation: hits give high values. From the text:
Assay Development and Screening Technology
National Center for Advancing Translational Sciences (NCATS),
National Institute of Health (NIH), Rockville, Maryland
Cellular senescence (CS) is one of the hallmarks of aging and age-related diseases. Senescent cells are characterized by an irreversible growth arrest, an increase in senescence-associated beta-galactosidase (SA-beta-gal) activity and p16INK4a expression, an activation of the DNA damage response pathways, and the emergence of a senescence-associated secretory phenotype (SASP).
Delta133p53alpha, a human/primate-specific p53 protein isoform, delays or inhibits the induction of CS and SASP in various types of human cells, including progeria-derived fibroblasts, primary normal astrocytes, and CD8+ T lymphocytes. Induction of delta133p53alpha with small molecule compounds may provide therapeutic opportunities for inhibition of senescence/SASP-associated pathologies in progeria syndromes, astrocyte-mediated neuroprotection in neurodegenerative diseases, and possibly prevention and treatment of a wider range of senescence- and aging-associated diseases.
Here we report the development and validation of a cell-based quantitative high throughput screening (qHTS) assay in 1,536-well format. This qHTS assay uses the NCI-H358 cell line with doxycycline-inducible expression of enhanced green fluorescent protein (eGFP)-tagged delta133p53alpha, which allows efficient and highly quantitative measurement of the protein levels.
PROTOCOL TABLE (as described by Inglese J, Shamu CE and Guy RK. 2007)
SEQUENCE No. (e.g., 1, 2, 3, etc.); […] (e.g., Cells, Incubation, Reagent, etc.); VALUE; DESCRIPTION.
1; Cells; 4uL; 800 doxycycline treated cells / well in doxycycline-free media, 1536-well black, clear-bottom low base Aurora microplates.
2; Compounds; 23 nL; Kalypsis pin tool (Wako) equipped with 1536-well pin heads, 5-azacytidine positive control.
3; Incubation; 24 hr; 37C, 5% CO2; 95% relative humidity.
4; Aspiration; 1x; BioTek EL406 washer dispenser (Agilent).
5; Fixing; 3.5% paraformaldehyde, BioTek EL406 washer dispenser (Agilent).
6; Washing; 1x PBS; BioTek EL406 washer dispenser (Agilent).
7; Nuclei staining; 1:1000 dilution of Hoechst 33342 (Thermofisher), BioTek EL406 washer dispenser (Agilent).
8; Incubation; 20 min; in the dark at room temperature.
9; Washing; 2x, 1x PBS (ThermoFisher), BioTek EL406 washer dispenser (Agilent).
10; Reagent; 10 uL; 1x PBS per well, sealed with clear adhesive tape.
NOTES (numbers refer to sequence numbers above).
1. NCI-H358 cells expressing eGFP-tagged delta133p53alpha were grown in T75 culture flasks and treated with doxycycline for 24h, at 10 ng/ml for eGFP-D133p53a cells (N-terminal cell) and 100 ng/ml for D133p53a-eGFP cells (C-terminal cells). Cells were trypsinized, counted using a Counted 3 Automated Cell Counter (Thermo Fisher), and diluted to a concentration of 200,000 cells/ml. A Multidrop Combi Reagent Dispenser (ThermoFisher) was used to dispense 800 cells/well in […] of doxycycline-free media, into 1536-well black/clear bottom low base plates (AuroraMicroplates).
2. After plating cells, 23 nl of compound library, DMSO vehicle control or positive control (5-azacytidine) were transferred by Pin Tool (Wako). The plate map layout was the same for each plate: (column 1) non-doxycycline treated cells + DMSO vehicle control; (column 2) doxycycline treated cells + DMSO vehicle control baseline; (column 3) doxycycline treated cells + positive control 57.5 uM final concentration 5-azacytidine; (column 4) doxycycline treated cells + serial dilution of 5-azacytidine, 16-point 1:2 titration spanning 1.8 nM to […] final concentration; (columns 5-48) doxycycline treated cells + titration of library compounds.
3. Cells were incubated at 37 °C, 5 % CO2, 95% RH with breathable metal lid for 24h.
4-10. […] After two washes, 10 ul of 1X PBS (Thermo Fisher) was dispensed to each well. Clear adhesive plate seals (VWR) were applied and plates stored at 4 °C.
11. […]
In general terms: Quantitative high-throughput screening tests each substance at several concentrations.
Regarding `N[C@@H](CC(=O)N1CCn2c(nnc2C(F)(F)F)C1)Cc1[nH]nc2c(F)c(F)ccc12`, the activation is -3.82%.

Turning to `CCOC(=O)C(=O)CCc1ccccc1`, the activation was 10%. On the same count and under the same terms, the same measure for `NC(=O)c1noc([C@H](CCCC2CCCCC2)CC(=O)NO)n1`: -7.14%; for `COc1ccc2c(OC)c3ccoc3nc2c1OC`: -3.05%. Still for that read-out and setting: the same measure for `COCCN1CCC(C(=O)NO)(S(=O)(=O)c2ccc(Oc3ccc(OC(F)(F)F)cc3)cc2)CC1`: -13.4%. The same measure, in the same setting: to `COc1ccc(Cn2ccc3ccc(C(=O)NO)cc32)cc1` belongs 20.3% and -6.7%; to `C/C=C(\C)C(=O)OC[C@H]1O[C@H](O[C@H]2O[C@H](CO)[C@@H](OC(=O)/C(C)=C/C)[C@H](O)[C@H]2O[C@@H]2O[C@H](CO)[C@@H](O)[C@H](O)[C@H]2O)[C@H](O[C@@H]2O[C@H](CO)[C@@H](O)[C@H](O)[C@H]2O)[C@@H](O)[C@@H]1O`, -4.46%. For `C=C1C(=O)OC[C@@H]1C/C=C(\C)CC1CC(C)C(=O)O1` (stereo not given in full), the Potency was 23.9 µM (active). `C[C@@H]1C[C@@H](O)[C@@]23CO[C@]2(CO)CCC[C@@H]3[C@@]12C[C@@H](c1ccoc1)OC2=O`: the activation was 24.4%. Turning to `CC1CCC(=O)CC(SCC(O)C(=O)O)CCC(=O)O1` (stereo not given), the activation is -26%. Consider `O=c1ccn([C@@H]2O[C@H](CO)[C@H](O)[C@@H]2F)c(=O)[nH]1`, for which the activation is -22.6%.

For `O=C(NCc1cccc(O)c1)c1cc2cc(F)ccc2[nH]1`, the activation was 0%. Take `CC1(C)C(=O)CCC2(C)C1C(O)C=C1COC(=O)C12O` (stereo not given): the activation is 25.2%. In the case of `CCCCC#Cc1nc(NC)c2ncn([C@@H]3O[C@H](CO)[C@@H](O)[C@H]3O)c2n1`, the activation was -3.87%. Turning to `CC#CC(=O)N1CCC[C@H]1c1nc(-c2ccc(C(=O)Nc3ccccn3)cc2)c2c(N)nccn12`, the activation is 15.7%.

Regarding `O=C(NN1CCCCC1)c1nn(-c2ccc(Cl)cc2Cl)c(-c2ccc(C#Cc3ccc(C(F)(F)F)cc3)s2)c1CNS(=O)(=O)N1CCCC1`, the activation is -21%. Same read-out and setting: the same measure for `CC(C)N(CC[C@H](c1ccccc1)c1cc(CO)ccc1O)C(C)C`: 16.8%; for `COc1cc(C(O)C(=O)O)ccc1O` (stereo not given): -11.9%. On the same count and under the same terms, the same measure for `Cc1nc(C(=O)N2CCC[C@H]2Cc2nnc(-c3ccccc3)o2)c(-c2ccccc2F)s1`: 3.82%; for `Cn1cc(-c2ccc(F)c(C(F)(F)F)c2)nc1C1CCN(c2ncnc3[nH]ncc23)CC1`: 10%.

In the case of `CC(C(O)c1ccccc1)N(C)CCOC(c1ccccc1)c1ccccc1` (stereo not given), the Potency was 21.9 µM (active).

Turning to `CC(=O)O[C@@H]1C[C@@]23C[C@@]24CC[C@H](O[C@@H]2OC[C@H](O)[C@H](O)[C@H]2O)C(C)(C)[C@@H]4CC[C@H]3[C@]2(C)[C@@H](O)C34O[C@H](C[C@@H](C)[C@@H]3[C@@]12C)[C@@H](C(C)(C)O)O4`, the Potency is 3.79 µM (active). Consider `CC(C)(O)C1CCC(C)(C2CCC3(C)C4CCC5C(C)(C(=O)OC6OC(CO)C(O)C(O)C6O)C(O)CC(O)C56CC46CCC23C)O1` (stereo not given), for which the activation was -11.5%. The same measure, in the same setting: to `CC(=O)Oc1ccccc1C(=O)O` belongs 23.2% and 81.8% and -5.87%.

Consider `CCS(=O)(=O)c1cccc(-c2cc(C(=O)NC3CCN(C)CC3)c(C)c3[nH]c4ncc(C)cc4c23)c1`, for which the Potency was 12.2 µM (active) and 5.88 µM (active). With `OCc1ccc(-c2ccc(-c3ccc(CO)s3)o2)s1`, the activation is 23.8% and 25%. On the same count and under the same terms, the same measure for `CC[C@H](C)/C=C(C)/C=C/C(=O)Cc1cc(O)c(C)c(O)c1C=O`: 7.63%. Still for that read-out and setting: the same measure for `C[C@@H]1O[C@@H](O[C@H]2[C@H](O[C@H]3[C@H](O[C@H]4CC[C@@]5(C)C(CC[C@]6(C)C5CC=C5[C@@H]7CC(C)(C(=O)O)C[C@@H](O)[C@]7(C)CC[C@]56C)[C@@]4(C)CO)O[C@H](C(=O)O)[C@@H](O)[C@@H]3O)O[C@H](CO)[C@H](O)[C@@H]2O)[C@H](O)[C@H](O)[C@H]1O` (stereo not given in full): -0.893%; for `CN(CC1(C)CCCO1)S(=O)(=O)c1ccc(Cl)c(S(N)(=O)=O)c1` (stereo not given): -1.69%; for `COC(=O)C(CC1CCCC1)c1ccc(S(C)(=O)=O)cc1` (stereo not given): 0.955%. Turning to `CCN(CC)CCCC(C)Nc1c2ccc(Cl)cc2nc2ccc(OC)cc12` (stereo not given), the Potency is 12.3 µM (active) and 11.7 µM (active). Regarding `C=C1CCC2C(C)(C)C(O)CCC2(C)C1CCC(C)CCOC(C)=O` (stereo not given), the activation was 5.36%. Take `c1ccc2c(-c3cnn4cc(-c5ccc(N6CCNCC6)cc5)cnc34)ccnc2c1`: the activation is 75.9%. `O=C(Nc1ccccc1)c1cc([N+](=O)[O-])ccc1Cl`: the activation is 24.9%. Regarding `Cn1cnc([N+](=O)[O-])c1Sc1ncnc2nc[nH]c12`, the activation was -10%. On the same count and under the same terms, to `O=C(C1CCCCC1)N1CC(=O)N2CCCc3ccccc3C2C1` (stereo not given) belongs 4.18%; to `COC(=O)C1=CO[C@@H](O[C@@H]2O[C@H](CO)[C@@H](O)[C@H](O)[C@H]2O)[C@@H]2[C@@H](C(=O)O)CC[C@H]12`, -5.34%.

`COc1ccccc1CN[C@@H]1CCCN[C@@H]1c1ccccc1`: the activation is -89.1%. Consider `Cc1ccc(C(=O)Nc2ccc(Oc3cc4cnn(C)c4cc3-c3cn[nH]c3)c(F)c2)c(=O)n1-c1ccc(F)cc1`, for which the Potency was 15.1 µM (active). For the molecule `C[C@@H](Nc1cc(NS(=O)(=O)N2CCC2)nc(SCc2cccc(F)c2F)n1)[C@@H](O)CO`, the activation is -20.5%.
